Assay results reported in the supplement of paper PMC10646978.
± gives the standard deviation.

Experiments:
Conditions in all cases: modulator concentration 10 µM
[1] = test system: RAW-Dual (murine macrophage reporter line); assay: NF-kB reporter (SEAP) activity fold change vs agonist alone; higher = enhanced NF-kB activity
Outline: (§1)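 Compound reached 10 μM final in each well by pin transfer, onto RAW-Dual murine macrophage reporter cells seeded at 50 000 per well in 384-well plates. After 1 hour at 37 °C, the cells were stimulated overnight with a PRR agonist. SEAP in the supernatant was read with QUANTI-Blue at 620 nm absorbance for NF-κB, and Lucia luciferase was read with QUANTI-Luc luminescence for IRF. Each signal was turned into fold change against the mean agonist-only control on the same plate, and two replicate plates were averaged with propagated errors.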

[2] = test system: RAW-Dual (murine macrophage reporter line); assay: IRF reporter (Lucia luciferase) activity fold change vs agonist alone; higher = enhanced IRF activity
Outline: as §1

[3] = test system: RAW-Dual (murine macrophage reporter line); assay: viability score (confluency relative to resting cells, overnight) (fraction); higher = more viable, active = viable (0.7 or more)
Outline: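 A compound met the cutoff when both of two confluency masks exceeded 70% of resting cells. Those masks were made with IncuCyte software from IncuCyte images of RAW-Dual macrophages treated overnight at 10 μM final. This is the basis of the viability score, which is confluency relative to resting cells.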

[4] = agonist: CpG ODN 1826 0.5 ug/mL

Row | SMILES | NF-kB reporter [1, 4] | NF-kB reporter ([1]; agonist: LPS 0.1 ug/mL) | NF-kB reporter ([1]; agonist: MPLA […]) | IRF reporter ([2]; agonist: 3'3'-cGAMP 10 ug/mL) | IRF reporter ([2]; agonist: LPS 0.1 ug/mL) | IRF reporter ([2]; agonist: MPLA […]) | viability score [3]
1 | CN1CCN(C2=Nc3ccccc3Oc3ccc(Cl)cc32)CC1.O=C(O)CCC(=O)O | 0.411 ± 0.052 | 0.796 ± 0.081 | 1.07 ± 0.1 | 0.548 ± 0.12 | 0.722 ± 0.13 | 0.672 ± 0.15 | 0.92 (active)
2 | CN1CCCC(n2nc(Cc3ccc(Cl)cc3)c3ccccc3c2=O)CC1.Cl (stereo not drawn) | 0.135 ± 0.008 | 0.929 ± 0.12 | 1.42 ± 0.26 | 1.12 ± 0.14 | 1.19 ± 0.22 | 1.35 ± 0.4 | 0.587 (inactive)
3 | O=C(CC1Sc2ccccc2NC1=O)Nc1ccccc1 (stereo not drawn) | 0.945 ± 0.084 | 0.877 ± 0.071 | 1.03 ± 0.18 | 0.754 ± 0.11 | 1.32 ± 0.29 | 1.41 ± 0.38 | 1.02 (active)
4 | CN1C(=O)C(=NNC(=O)c2ccccc2Cl)c2cc(Br)cc(Br)c21 | 1.13 ± 0.091 | 0.997 ± 0.081 | 1.03 ± 0.057 | 0.897 ± 0.15 | 1.12 ± 0.078 | 1.01 ± 0.32 | 1 (active)
5 | COC(=O)COc1ccc2oc(=O)cc(-c3cc4cccc(OC)c4o3)c2c1 | 0.858 ± 0.065 | 1.06 ± 0.12 | 1.05 ± 0.025 | 0.928 ± 0.052 | 0.872 ± 0.084 | 1.04 ± 0.086 | 0.992 (active)
6 | CSCCC(NC(C)=O)C(=O)N1CCc2nc3ccc(F)cn3c(=O)c2C1 (stereo not drawn) | 1.05 ± 0.097 | 1.05 ± 0.088 | 0.906 ± 0.074 | 0.97 ± 0.085 | 1.24 ± 0.15 | 1.13 ± 0.12 | 1.01 (active)
7 | CCC(C(=O)NCc1ccnc(-c2ccncc2)c1)c1ccccc1 (stereo not drawn) | 1.27 ± 0.09 | 1.1 ± 0.084 | 1.12 ± 0.03 | 0.574 ± 0.029 | 0.654 ± 0.086 | 0.545 ± 0.12 | 0.994 (active)
8 | Nc1nc(Cl)nc2c1ncn2[C@@H]1O[C@H](CO)[C@@H](O)[C@@H]1F | 2.13 ± 0.16 | 1.41 ± 0.13 | 1.4 ± 0.087 | 1.08 ± 0.26 | 1.01 ± 0.045 | 0.918 ± 0.15 | 0.482 (inactive)
9 | O=C(CC1Sc2ccccc2NC1=O)Nc1ccccc1Cl (stereo not drawn) | 1 ± 0.079 | 0.989 ± 0.067 | 1.01 ± 0.036 | 1.15 ± 0.21 | 1.04 ± 0.043 | 1.04 ± 0.15 | 1 (active)
10 | Clc1ccc(Nc2nc(Nc3ccc(Cl)cc3)nc(N3CCOCC3)n2)cc1 | 0.794 ± 0.072 | 0.902 ± 0.068 | 1.1 ± 0.15 | 0.805 ± 0.12 | 1.26 ± 0.23 | 1.37 ± 0.45 | 1.03 (active)
11 | COc1ccc(N(CC(=O)Nc2ccc3ccccc3c2)S(C)(=O)=O)cc1OC | 0.921 ± 0.074 | 1.06 ± 0.06 | 0.883 ± 0.054 | 0.907 ± 0.025 | 1.43 ± 0.18 | 1.06 ± 0.14 | 1.01 (active)
12 | COc1ccc(OS(=O)(=O)c2ccc3cc(OC)ccc3c2)cc1 | 0.982 ± 0.088 | 1.14 ± 0.089 | 1.06 ± 0.068 | 1 ± 0.035 | 1.43 ± 0.1 | 1.03 ± 0.15 | 1 (active)
13 | O=C(Oc1coc(CSc2ncccn2)cc1=O)c1ccc([N+](=O)[O-])cc1 | 0.972 ± 0.16 | 1.15 ± 0.13 | 1.03 ± 0.15 | 0.996 ± 0.03 | 1 ± 0.22 | 1.03 ± 0.1 | 0.986 (active)
14 | O=C(NCC#CCOc1cccc(C(F)(F)F)c1)Nc1c(F)cccc1F | 0.921 ± 0.077 | 1.13 ± 0.12 | 0.922 ± 0.045 | 0.994 ± 0.051 | 1.07 ± 0.17 | 1.15 ± 0.39 | 1.01 (active)
15 | Oc1ccc(Cl)cc1-c1nc2ccccc2s1 | 1.01 ± 0.084 | 0.944 ± 0.087 | 0.967 ± 0.091 | 1.09 ± 0.035 | 1.29 ± 0.16 | 1.58 ± 0.23 | 1.02 (active)
16 | O=C(C=Cc1cccc([N+](=O)[O-])c1)NCCc1ccccc1 | 1.01 ± 0.17 | 1 ± 0.12 | 0.948 ± 0.12 | 0.963 ± 0.048 | 1.27 ± 0.24 | 1.32 ± 0.24 | 0.99 (active)
17 | Cc1cc(C)c(NC(=O)COc2ccc(C)cc2C(C)(C)C)c(C)c1 | 0.975 ± 0.13 | 0.975 ± 0.06 | 0.962 ± 0.11 | 0.953 ± 0.029 | 1.14 ± 0.19 | 1.01 ± 0.23 | 1.01 (active)
18 | CC(C)(C)c1cc(C(=O)NN=Cc2ccc([N+](=O)[O-])cc2)[nH]n1 | 0.924 ± 0.12 | 0.953 ± 0.083 | 0.893 ± 0.09 | 0.858 ± 0.061 | 1.2 ± 0.11 | 1.02 ± 0.072 | 1.01 (active)
19 | CN1CCC(COc2cnc(-c3cccc(Cn4nc(-c5cccc(C#N)c5)ccc4=O)c3)nc2)CC1 | 0.884 ± 0.28 | 1 ± 0.055 | 1.06 ± 0.082 | 0.713 ± 0.04 | 1.11 ± 0.14 | 1.37 ± 0.36 | 0.625 (inactive)
20 | Cc1ccc(NC(=O)C(C#N)=Cc2ccc(-c3cccc([N+](=O)[O-])c3)o2)cc1 | 1.07 ± 0.084 | 1.06 ± 0.094 | 0.904 ± 0.054 | 1 ± 0.076 | 1.46 ± 0.1 | 1.18 ± 0.14 | 1.01 (active)
21 | CC(=NOCON=C(C)c1ccc(Cl)c(Cl)c1)c1ccc(Cl)c(Cl)c1 | 0.944 ± 0.057 | 0.993 ± 0.086 | 0.936 ± 0.07 | 0.974 ± 0.034 | 1.38 ± 0.14 | 1.18 ± 0.1 | 1.01 (active)
22 | COc1cccc(CC(=O)Nc2ccc(CC(=O)N3CCC(O)CC3)cc2)c1 | 1.07 ± 0.35 | 1.06 ± 0.091 | 1.06 ± 0.074 | 0.884 ± 0.03 | 1.1 ± 0.13 | 1.37 ± 0.19 | 0.945 (active)
23 | Cc1nc(-c2ccc(OCC(C)C)c(C#N)c2)sc1C(=O)O | 0.891 ± 0.14 | 0.957 ± 0.34 | 1.02 ± 0.065 | 0.883 ± 0.048 | 0.973 ± 0.3 | 1.06 ± 0.22 | 1 (active)
24 | Cc1ccc(N2C(=O)CC(Nc3ccc(N4CCOCC4)cc3)C2=O)cc1 (stereo not drawn) | 1.04 ± 0.11 | 1.09 ± 0.09 | 0.823 ± 0.057 | 0.641 ± 0.016 | 1.2 ± 0.16 | 0.908 ± 0.11 | 1.01 (active)
